Experimental data as given in PubChem BioAssay.
For part of these data: Entries with a potency or affinity are not part of this list. Activity calls are given as the source filed them. Unless noted, no rule for the calls is given here.

What was measured:
[1] = antimalarial activity against Dd2 strain (AID 2302;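 active = growth inhibition above 50% at the single 2 µM test dose, taken to imply half-maximal potency below 2 µM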;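 also: 0% = DMSO untreated growth and 100% = chloroquine plus artemisinin killed control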); conditions: P. falciparum Dd2 in RBCs, LDH growth readout, 72 h; at 2 µM; active compounds read high
[2] = HepG2 cytotoxicity, primary screen, cytotoxicity control for P. falciparum antimalarial project, cell-based, ATP luminescence (AID 2303;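 active = inhibition above 50%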;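 also: 0% = DMSO wells and 100% = digitonin-killed cells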); conditions: HepG2 viability, 24-48 h, at 10 µM, active compounds read high
[3] = molecular target: L-lactate dehydrogenase (Plasmodium falciparum (isolate CDC / Honduras)) (UniProt Q27743); assay: PfLDH activity inhibition – cell lysate, 3D7 strain, counter-screen for P. falciparum growth inhibition project (AID 2304);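 also: 0% = vehicle and 100% = reference inhibitor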; conditions: P. falciparum 3D7 crude extract, LDH APAD/NBT absorbance; at 2 µM; active compounds read high
L-lactate dehydrogenase (Plasmodium falciparum (isolate CDC / Honduras)), sequence (Q27743 whole entry, looked up): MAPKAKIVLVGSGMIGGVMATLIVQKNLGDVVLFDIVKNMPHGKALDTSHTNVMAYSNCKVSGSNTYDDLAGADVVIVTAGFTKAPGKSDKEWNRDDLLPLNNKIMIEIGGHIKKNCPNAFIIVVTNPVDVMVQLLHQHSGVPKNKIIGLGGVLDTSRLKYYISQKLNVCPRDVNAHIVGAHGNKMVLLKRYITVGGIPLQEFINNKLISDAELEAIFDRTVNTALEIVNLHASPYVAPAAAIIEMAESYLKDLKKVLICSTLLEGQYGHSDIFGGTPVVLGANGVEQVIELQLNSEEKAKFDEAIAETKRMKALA

[4] = inhibition of 3D7 malaria parasite growth – strain 3D7 (AID 2306);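 also: 0% = DMSO wells and 100% = chloroquine plus artemisinin control wells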; conditions: P. falciparum 3D7 erythrocytic growth, LDH absorbance, 72 h; at 2 µM; active compounds read high
[5] = molecular target: Calcium-dependent protein kinase 1 (Plasmodium falciparum (isolate 3D7)) (UniProt P62344); assay: PfCDPK1 kinase inhibitors, biochemical, TCAMS library (AID 1159585; cut-off not given, nearly all actives have IC50 up to about 0.98 µM;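 also: inhibitors leave more ATP so luminescence rises with inhibition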); conditions: recombinant PfCDPK1, Kinase-Glo ATP depletion luminescence
Calcium-dependent protein kinase 1 (Plasmodium falciparum (isolate 3D7)), sequence (P62344 whole entry, looked up): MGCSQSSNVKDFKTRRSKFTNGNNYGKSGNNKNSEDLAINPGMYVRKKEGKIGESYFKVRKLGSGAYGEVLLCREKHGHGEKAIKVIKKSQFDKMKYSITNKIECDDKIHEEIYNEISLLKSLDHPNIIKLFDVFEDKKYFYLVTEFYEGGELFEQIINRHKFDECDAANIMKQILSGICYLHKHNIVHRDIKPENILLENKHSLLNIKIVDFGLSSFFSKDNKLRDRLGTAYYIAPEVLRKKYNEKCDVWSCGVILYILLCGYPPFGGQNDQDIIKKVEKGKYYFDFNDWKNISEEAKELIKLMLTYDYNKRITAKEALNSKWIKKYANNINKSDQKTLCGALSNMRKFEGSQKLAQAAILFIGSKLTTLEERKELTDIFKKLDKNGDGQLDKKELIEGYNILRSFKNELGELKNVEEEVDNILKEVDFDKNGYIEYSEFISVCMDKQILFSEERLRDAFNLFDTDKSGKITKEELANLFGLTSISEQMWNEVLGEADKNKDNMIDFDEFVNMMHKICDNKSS

[6] = molecular target: Plasmodium falciparum protein kinase 6 (PK6, PF3D7_1337100) (UniProt Q8IDW1); assay: PfPK6 kinase inhibitors, biochemical, TCAMS library (AID 1159586); conditions: recombinant PfPK6, Kinase-Glo ATP depletion luminescence
Plasmodium falciparum protein kinase 6 (PK6, PF3D7_1337100), sequence (Q8IDW1 1-305): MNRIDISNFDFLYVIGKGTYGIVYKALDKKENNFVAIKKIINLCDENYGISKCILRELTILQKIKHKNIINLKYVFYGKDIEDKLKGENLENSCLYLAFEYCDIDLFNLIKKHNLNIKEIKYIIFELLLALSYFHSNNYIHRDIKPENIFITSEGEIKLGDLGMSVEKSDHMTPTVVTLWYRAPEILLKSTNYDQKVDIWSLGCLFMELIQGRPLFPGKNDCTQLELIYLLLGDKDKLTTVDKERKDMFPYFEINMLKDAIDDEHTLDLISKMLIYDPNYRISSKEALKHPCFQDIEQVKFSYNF

[7] = molecular target: Protein kinase 7 (PK7), Plasmodium falciparum 3D7 (PF3D7_0213400) (UniProt Q7YTF7); assay: inhibition of Plasmodium PK7 catalytic activity – biochemical, TCAMS antimalarial set, Kinase-Glo luminescence (AID 1159587); conditions: recombinant PfPK7, Kinase-Glo ATP depletion luminescence
Protein kinase 7 (PK7), Plasmodium falciparum 3D7 (PF3D7_0213400), sequence (Q7YTF7 1-343): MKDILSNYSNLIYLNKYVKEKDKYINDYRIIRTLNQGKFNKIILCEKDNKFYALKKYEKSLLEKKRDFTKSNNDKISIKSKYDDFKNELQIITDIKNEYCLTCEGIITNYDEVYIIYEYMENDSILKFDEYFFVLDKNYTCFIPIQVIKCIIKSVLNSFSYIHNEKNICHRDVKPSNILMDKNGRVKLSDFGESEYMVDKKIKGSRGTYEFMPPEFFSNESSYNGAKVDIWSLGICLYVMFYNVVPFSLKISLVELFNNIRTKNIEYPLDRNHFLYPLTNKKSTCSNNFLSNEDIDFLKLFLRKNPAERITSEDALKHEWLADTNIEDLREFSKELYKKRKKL

[8] = molecular target: Calcium-dependent protein kinase 4 (Plasmodium falciparum (isolate 3D7)) (UniProt Q8IBS5); assay: PfCDPK4 kinase inhibitors, biochemical, TCAMS library (AID 1159588; cut-off not given, nearly all actives have IC50 up to about 0.91 µM); conditions: recombinant PfCDPK4, Kinase-Glo ATP depletion luminescence
Calcium-dependent protein kinase 4 (Plasmodium falciparum (isolate 3D7)), sequence (Q8IBS5 whole entry, looked up): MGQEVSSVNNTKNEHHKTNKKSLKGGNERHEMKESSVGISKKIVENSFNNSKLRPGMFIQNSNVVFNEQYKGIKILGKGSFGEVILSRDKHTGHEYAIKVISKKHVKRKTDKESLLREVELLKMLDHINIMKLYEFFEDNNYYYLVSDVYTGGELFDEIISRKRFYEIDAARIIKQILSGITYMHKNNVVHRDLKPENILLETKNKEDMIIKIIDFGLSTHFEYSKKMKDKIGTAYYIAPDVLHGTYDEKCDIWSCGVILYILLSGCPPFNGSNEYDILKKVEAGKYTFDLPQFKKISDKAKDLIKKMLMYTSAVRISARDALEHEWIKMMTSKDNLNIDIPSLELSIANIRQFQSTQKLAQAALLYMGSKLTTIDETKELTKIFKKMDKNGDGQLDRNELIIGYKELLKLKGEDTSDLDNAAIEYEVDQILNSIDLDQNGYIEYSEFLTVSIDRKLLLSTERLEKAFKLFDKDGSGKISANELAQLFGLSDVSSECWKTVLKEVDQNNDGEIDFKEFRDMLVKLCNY

CC1CCC(NC(=O)c2nn(-c3ccc(Cl)cc3)c(=O)c3ccccc23)CC1 (centres undefined)
inactive: inhibition [2] 3% | inhibition [3] -3% | outcome [5] | outcome [6] | outcome [7] | outcome [8]
active: growth inhibition [1] 67% | growth inhibition [4] 91%

COc1ccc2nc3cc(Cl)ccc3c(Nc3ccc(Sc4ccc(Nc5c6ccc(Cl)cc6nc6ccc(OC)cc56)cc4)cc3)c2c1
inactive: inhibition [2] 1% | inhibition [3] -4% | outcome [5] | outcome [6] | outcome [7] | outcome [8]
active: growth inhibition [1] 94% | growth inhibition [4] 92%

N=c1sc2ccccc2n1CC(O)c1ccc(Cl)c(Cl)c1 (centres undefined)
active: growth inhibition [1] 74% | growth inhibition [4] 99%
inactive: inhibition [2] 4% | inhibition [3] -2% | outcome [5] | outcome [6] | outcome [7] | outcome [8]

CCc1cn2c3c(cc(C(=O)N[C@@H](Cc4ccccc4)[C@H](O)CN[C@@H](C)CC)cc13)N(C)S(=O)(=O)CC2
inactive: inhibition [2] 2% | inhibition [3] -2% | outcome [5] | outcome [6] | outcome [7] | outcome [8]
active: growth inhibition [1] 98% | growth inhibition [4] 99%

NC1=NC(c2ccccc2)(c2ccccc2)C(=O)N1CCCCc1ccccn1
inactive: inhibition [2] 10% | inhibition [3] -4% | outcome [5] | outcome [6] | outcome [7] | outcome [8]
active: growth inhibition [1] 56% | growth inhibition [4] 94%

Oc1ccc(CCCNc2nc(NCc3cccc4ccccc34)nc(N3CCCNCC3)n2)cc1
inactive: inhibition [3] -2% | outcome [5] | outcome [6] | outcome [7] | outcome [8]
active: growth inhibition [1] 62% | inhibition [2] 98% | growth inhibition [4] 96%

Cc1nc2ccc3ccc(CNc4ccc5c(c4)CN([C@@H](CCC(=O)O)C(=O)O)C5=O)cc3c2c(=O)[nH]1
inactive: inhibition [2] 41% | inhibition [3] 2% | outcome [5] | outcome [6] | outcome [7] | outcome [8]
active: growth inhibition [1] 95% | growth inhibition [4] 94%

O=C(Nc1cccc(F)c1)c1ccc(C(=O)NC2CCN(CC3CCCCC3)C2)cc1 (centres undefined)
inactive: growth inhibition [1] 15% | inhibition [2] 16% | inhibition [3] -3% | outcome [5] | outcome [6] | outcome [7] | outcome [8]
active: growth inhibition [4] 96%

NC(=NCc1ccccc1Cl)NCCc1c[nH]c2ccccc12
inactive: growth inhibition [1] 45% | inhibition [2] 16% | inhibition [3] 2% | outcome [5] | outcome [6] | outcome [7] | outcome [8]
active: growth inhibition [4] 83%

O=C(Nc1ccc2c(c1)CCN2C1CCN(Cc2ccc(O)cc2)C1)c1ccco1 (centres undefined)
active: growth inhibition [1] 63% | growth inhibition [4] 97%
inactive: inhibition [2] 0% | inhibition [3] -2% | outcome [5] | outcome [6] | outcome [7] | outcome [8]

CN(C)c1ccc(-c2ccc(C(=O)NC3CCN(Cc4ccc5c(c4)OCCO5)CC3)s2)cc1
active: growth inhibition [1] 73% | growth inhibition [4] 100%
inactive: inhibition [2] 36% | inhibition [3] -2% | outcome [5] | outcome [6] | outcome [7] | outcome [8]

Cc1cc(-c2cnc(N)c(-c3ccc(N4CCN(C)CC4)cc3)c2)cc(C)c1O
active: growth inhibition [1] 99% | growth inhibition [4] 101%
inactive: inhibition [2] 3% | inhibition [3] -5% | outcome [5] | outcome [6] | outcome [7] | outcome [8]

Cc1cccc2[nH]c(-c3cccc(-c4ccc(NC(=O)Nc5ccsc5)cc4)c3)nc12
inactive: inhibition [2] 27% | inhibition [3] 0% | outcome [5] | outcome [6] | outcome [7] | outcome [8]
active: growth inhibition [1] 99% | growth inhibition [4] 100%

COc1ccc2nccc([C@@H](O)CN3CCC(NC(=O)/C=C/c4ccnc5ccccc45)CC3)c2c1
inactive: growth inhibition [1] 12% | inhibition [2] 19% | inhibition [3] -1% | outcome [5] | outcome [6] | outcome [7] | outcome [8]
active: growth inhibition [4] 91%

O=C(Nc1cccc(Cl)c1)N[C@H]1CCN(Cc2ccc(OCCCN3CCCCC3)cc2)C1
inactive: growth inhibition [1] -3% | inhibition [2] 15% | inhibition [3] 1% | outcome [5] | outcome [6] | outcome [7] | outcome [8]
active: growth inhibition [4] 99%

Cc1cc(N(C)CCN(C)C)nc(Nc2ccc(Br)cc2)n1
inactive: growth inhibition [1] 23% | inhibition [2] 7% | inhibition [3] -1% | outcome [5] | outcome [6] | outcome [7] | outcome [8]
active: growth inhibition [4] 97%

CC1(C)N=C(N)N=C(N)N1c1ccc(I)cc1
inactive: growth inhibition [1] 1% | inhibition [2] 16% | inhibition [3] 1% | outcome [5] | outcome [6] | outcome [7] | outcome [8]
active: growth inhibition [4] 92%

O=C(NC1CCN(Cc2ccccc2)CC1)c1ccc(-c2nc3cc(Cl)c(F)cc3[nH]2)cc1
active: growth inhibition [1] 100% | growth inhibition [4] 100%
inactive: inhibition [2] 13% | inhibition [3] 3% | outcome [5] | outcome [6] | outcome [7] | outcome [8]
